Test results published in PubChem BioAssay (Tox21).
Values without a mark were called inactive. Entries that show only a call come without a potency. Active and inactive are the calls of the source. Unless noted, calls come from the whole dose curve; as a rule, active = well fitted curve in the direction sought with a large enough effect in the repeat runs; inconclusive = weak or mixed curves; inactive = no such curve, though single readings can be large; an effect the other way counts as inactive or inconclusive.

Experiments:
[1] = qHTS assay for small molecules that induce genotoxicity in human embryonic kidney cells expressing luciferase-tagged ATAD5 (AID 651632); note: nearly all actives have a fitted effect of over 15% in size
Summary of the method: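 Test compounds were delivered by pin tool onto HEK293T reporter cells (2,000/well) expressing ATAD5 fused to luciferase. After 16 hr at 37C, 5% CO2, Amplite was added for 30 min at room temperature and luminescence was measured.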

[2] = qHTS assay for small molecules that induce genotoxicity in human embryonic kidney cells expressing luciferase-tagged ATAD5 - cell viability (AID 651634; calls by dose curve; note: nearly all actives have a fitted effect of over 25% in size)
Summary of the method: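 Quantitative high-throughput format. HEK293T cells expressing ATAD5 fused to luciferase were plated at 2,000 cells/well and treated 15.5 hr with compound versus DMSO. Viability was determined by fluorescent live-cell protease substrate, 30 min at 37C.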

[3] = qHTS assay for small molecule disruptors of the mitochondrial membrane potential - cell viability (AID 720634; calls by dose curve;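 note: human HepG2 liver cancer cells; nearly all actives have a fitted effect of over 20% in size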)
Summary of the method: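 Same-well counter-screen: following the MMP dye addition, CellTiter-Glo was added to 1 hr compound-treated HepG2 cells and luminescence read after 30 min at room temperature.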

[4] = qHTS assay to test for compound auto fluorescence at 535 nm (green) in HepG2 cells (AID 720675)
[5] = qHTS assay to test for compound auto fluorescence at 460 nm (blue) in HEK293 cells (AID 720678)
Summary of the method: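 HEK293 cells (2,000 per well, medium with 10% dialyzed FBS) attached for 4-5 hr at 37C, then received compound and stood overnight at 37C, 5% CO2. Blue fluorescence was read at Ex/Em 405/460 nm and expressed relative to triamterene.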

[6] = qHTS assay to test for compound auto fluorescence at 590 nm (red) in HEK293 cells (AID 720679)
Summary of the method: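 HEK293 cells (2,000/well, medium with 10% dialyzed FBS) attached for 4-5 hr at 37C, received 23 nL compound and were incubated overnight at 37C, 5% CO2. Red fluorescence was then read at 540/590nm Ex/Em, referenced to Rose Bengal sodium.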

[7] = qHTS assay to test for compound auto fluorescence at 535 nm (green) in HEK293 cells (AID 720680)
[8] = qHTS assay to test for compound auto fluorescence at 460 nm (blue) in HEK293 cell free culture (AID 720681)
Summary of the method: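 Compounds were added to cell-free DMEM with 10% FBS and fluorescence read directly. The blue channel used 405 nm excitation and 460 nm emission, with triamterene as the reference fluorophore.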

[9] = qHTS assay to test for compound auto fluorescence at 535 nm (green) in HEK293 cell free culture (AID 720682)
Summary of the method: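 Intrinsic compound fluorescence is measured in culture medium containing 10% FBS, with excitation at 485 nm and detection at 535 nm, referenced to fluorescein.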

[10] = qHTS assay to test for compound auto fluorescence at 590 nm (red) in HEK293 cell free culture (AID 720683)
Summary of the method: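 Cell-free wells of DMEM with 10% FBS received compound, and intrinsic fluorescence was read at excitation/emission 540/590 nm. Values expressed as equivalence to Rose Bengal sodium.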

[11] = qHTS assay to test for compound auto fluorescence at 590 nm (red) in HepG2 cell free culture (AID 720684)
Summary of the method: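 Rose Bengal sodium served as the reference for red signal. Test compounds were dispensed into serum-containing MEM (10% FBS) without cells, and plates were read at 540/590 nm.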

[12] = qHTS assay to test for compound auto fluorescence at 460 nm (blue) in HepG2 cell free culture (AID 720685)
Summary of the method: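 Cell-free plates of MEM plus 10% FBS received 23 nL compound or DMSO vehicle; blue-channel (405/460 nm) intensity scored against triamterene as reference fluorophore.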

[13] = qHTS assay to test for compound auto fluorescence at 535 nm (green) in HepG2 cell free culture (AID 720686)
[14] = qHTS assay to test for compound auto fluorescence at 460 nm (blue) in HepG2 cells (AID 720687)
Summary of the method: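 HepG2 cells in MEM with 10% FBS, attached overnight at 37 C, were exposed to compound or DMSO for 1 hr at 37 C, 5% CO2. Blue fluorescence was read at 405/460 nm, with triamterene as reference fluorophore.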

[15] = qHTS assay for small molecule agonists of the p53 signaling pathway - cell viability (AID 651633; calls by dose curve;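 note: p53RE-bla HCT reporter cells with a stable beta-lactamase p53 reporter; nearly all actives have a fitted effect of over 30% in size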)
Summary of the method: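 p53RE-bla cells were treated with compound for 16 hours at 37 C. Cytotoxicity was then measured as CellTiter-Glo luminescence after 30 min at room temperature.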

[16] = qHTS assay to test for compound auto fluorescence at 590 nm (red) in HepG2 cells (AID 720674)
Summary of the method: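 HepG2 cells, 2,000 per well in MEM with 10% FBS, attached overnight at 37 C, then got 23 nL compound or DMSO. After 1 hr at 37 C, 5% CO2, red fluorescence was read at 540/590 nm against Rose Bengal sodium as reference.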

[17] = target: Glucocorticoid receptor (Homo sapiens) (UniProt P04150); assay: qHTS assay to identify small molecule agonists of the glucocorticoid receptor (GR) signaling pathway (AID 720691; active = well fitted activation curve with a large enough effect in the signal ratio in the repeat runs, not every such curve was filed as active; inconclusive = weak or mixed curves, or effect the other way; inactive = no such curve, though single readings can be large or run the other way; the % refers to the signal ratio; note: potency is the fitted concentration of half-maximal effect); conditions: GR-bla HeLa, beta-lactamase reporter ratio, 18 h; activation: at 62.4 µM (top of the series) unless noted
Chain of Glucocorticoid receptor (Homo sapiens) (P04150 whole entry, looked up): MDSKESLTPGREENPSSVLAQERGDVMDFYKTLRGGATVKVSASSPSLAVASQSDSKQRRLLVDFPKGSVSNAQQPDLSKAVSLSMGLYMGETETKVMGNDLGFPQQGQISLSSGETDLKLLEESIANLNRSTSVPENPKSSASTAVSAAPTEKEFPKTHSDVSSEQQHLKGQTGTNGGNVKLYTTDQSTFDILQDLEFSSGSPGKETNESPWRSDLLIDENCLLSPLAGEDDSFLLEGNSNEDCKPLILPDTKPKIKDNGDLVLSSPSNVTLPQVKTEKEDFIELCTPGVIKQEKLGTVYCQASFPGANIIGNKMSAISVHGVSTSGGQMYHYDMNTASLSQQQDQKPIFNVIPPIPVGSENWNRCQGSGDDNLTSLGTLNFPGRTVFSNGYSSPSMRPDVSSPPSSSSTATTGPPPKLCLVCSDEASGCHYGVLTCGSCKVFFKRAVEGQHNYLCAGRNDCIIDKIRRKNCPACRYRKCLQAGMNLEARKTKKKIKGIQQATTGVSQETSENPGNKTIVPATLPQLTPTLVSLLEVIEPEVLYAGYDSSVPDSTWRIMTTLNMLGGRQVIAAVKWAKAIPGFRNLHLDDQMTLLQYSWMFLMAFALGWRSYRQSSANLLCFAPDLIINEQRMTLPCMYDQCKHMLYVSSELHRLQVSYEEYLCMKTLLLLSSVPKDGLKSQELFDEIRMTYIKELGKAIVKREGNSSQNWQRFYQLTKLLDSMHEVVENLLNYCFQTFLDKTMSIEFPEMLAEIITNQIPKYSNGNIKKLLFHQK
Summary of the method: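 A HeLa cervical cancer line expressing GR and a glucocorticoid response element-driven beta-lactamase gene is treated with compounds for 18 h; LiveBLAzer B/G FRET substrate is then applied and fluorescence read.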

[18] = target: Glucocorticoid receptor (Homo sapiens) (UniProt P04150); assay: qHTS assay to identify small molecule antagonists of the glucocorticoid receptor (GR) signaling pathway (AID 720692; active = well fitted inhibition curve with a large enough effect in the signal ratio in the repeat runs, not every such curve was filed as active; inconclusive = weak or mixed curves, or effect the other way; inactive = no such curve, though single readings can be large or run the other way; the % refers to the signal ratio)
Summary of the method: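 GRE-bla HeLa line, dex-stimulated (5 nM final). Compound exposure 18 h, 37 C. Beta-lactamase FRET read after 2 h RT substrate.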

[19] = qHTS assay for small molecule disruptors of the mitochondrial membrane potential (AID 720635); note: potency is the fitted concentration of half-maximal effect
Summary of the method: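 HepG2 cells exposed to compound 1 hr at 37C, then Mito-MPS dye 30 min. Ratio read of aggregate (540/590 nm) versus monomer (490/535 nm) fluorescence.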

| SMILES | Potency [1] | Potency [2] | Potency [3] | Potency [4] | outcome [5] | Potency [6] | outcome [7] | outcome [8] | outcome [9] | Potency [10] | Potency [11] | outcome [12] | Potency [13] | outcome [14] | Potency [15] | Potency [16] | Potency [17] | Potency [18] | Potency [19] |
| --- | --- | --- | --- | --- | --- | --- | --- | --- | --- | --- | --- | --- | --- | --- | --- | --- | --- | --- | --- |
| CCCCCCCCCCO[C@@H]1O[C@H](CO)[C@@H](O)[C@H](O)[C@H]1O | inactive | inactive | inactive | inactive | inactive | inactive | inactive | inactive | inactive | inactive | inactive | inactive | inactive | inactive |  |  |  |  |  |
| Nc1ncn([C@H]2C[C@H](O)[C@@H](CO)O2)c(=O)n1 |  | inactive | inactive | inactive | inactive | inactive | inactive | inactive | inactive |  | inactive | inactive | inactive | inactive | inactive | inactive | inactive |  |  |
| O=C(O)CC(=O)C(=O)O | inactive | inactive | inactive | inactive |  | inactive |  | inactive | inactive | inactive | inactive | inactive | inactive | inactive |  | inactive | inactive | inactive |  |
| CCO[C@H](Cc1ccc(OCCc2ccc(OS(C)(=O)=O)cc2)cc1)C(=O)O | inactive | inactive | inactive | inactive | inactive | inactive |  | inactive | inactive | inactive | inactive | inactive | inactive | inactive |  |  |  | inactive | inactive |
| CCCNCC(O)COc1ccccc1C(=O)CCc1ccccc1 (stereo not given) |  | inactive | inactive | inactive | inactive | inactive | inactive | inactive | inactive | inactive | inactive | inactive |  | inactive | inactive | inactive |  |  |  |
| COc1cc(Cl)c(OC)cc1N |  | inactive | inactive | inactive |  | inactive | inactive | inactive | inactive | inactive | inactive | inactive | inactive | inactive |  | inactive | inactive | inactive |  |
| COc1ccc(C(=O)Nc2nc3ccccc3c(NCc3ccccc3)c2C#N)cc1 | inactive | inactive |  | inactive | inactive | inactive |  | inactive |  | inactive | inactive | inactive |  | inactive |  | inactive |  |  | 5.45 µM (active) |
| C#Cc1cccc(Nc2ncnc3cc(OCCOC)c(OCCOC)cc23)c1 | inactive |  | inactive | inactive | inactive | inactive | inactive | inactive |  | inactive | inactive | inactive | inactive | inactive |  | inactive | 26.8 µM [inconclusive] (active) |  |  |
| O=C1CCCCCCCCCCCC(=O)OCCO1 | inactive | inactive | inactive | inactive | inactive | inactive | inactive | inactive | inactive | inactive | inactive | inactive | inactive | inactive |  |  | inactive | inactive |  |
